Results on one sequence are retold here after PMC7862700, “An all-to-all approach to the identification of sequence-specific readers for epigenetic DNA modifications on cytosine”.

What all share (assay): DAPPL (digital affinity profiling via proximity ligation, sequencing); 10 mM Tris-HCl pH 7.5, 50 mM NaCl, 1 mM DTT, 4% glycerol, room temperature, 30 min; GST-TFs on glutathione beads, 16-mer random dsDNA library, 0.1% formaldehyde crosslink after washing; high values mean tight binding
Experiment [1] concerns the target T1, FEV (Homo sapiens, UniProt Q99581 1-238).
T1 sequence: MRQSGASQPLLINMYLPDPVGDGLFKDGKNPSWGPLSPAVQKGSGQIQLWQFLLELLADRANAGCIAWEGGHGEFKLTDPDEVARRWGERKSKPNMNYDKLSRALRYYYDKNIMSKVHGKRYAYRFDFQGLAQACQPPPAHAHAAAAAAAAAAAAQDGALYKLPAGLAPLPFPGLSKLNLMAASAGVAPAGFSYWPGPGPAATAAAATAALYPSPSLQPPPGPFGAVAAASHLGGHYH
As to conditions: protein: recombinant; tags: N-terminal GST; dsDNA, one strand shown. The essentials: (§1)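 Binding signal is given per hexamer as its read frequency for a factor divided by its frequency in the tag-only sample. GST-fused human transcription factors were expressed in yeast, captured on glutathione beads, barcoded with DNA and pooled with that sample, then incubated with 200 nmole of a 16-mer random double-stranded DNA library in Tris/NaCl/DTT/glycerol buffer for 30 min at room temperature. The pools were then washed, crosslinked, proximity-ligated, amplified by PCR and sequenced on an Illumina NextSeq500.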

Experiment [2] concerns the target ETV5 (Homo sapiens, UniProt P41161 1-510). The following applies: protein: recombinant; tags: N-terminal GST; dsDNA, one strand shown. The essentials:
as §1

Experiment [3] has as its target HSF1 (Homo sapiens, UniProt Q00613 1-529). As to conditions: protein: recombinant; tags: N-terminal GST; chain copies: 3; dsDNA, one strand shown. The essentials:
as §1

Experiment [4] addresses T2, SPIC (Homo sapiens, UniProt Q8N5J4 1-248).
T2 sequence: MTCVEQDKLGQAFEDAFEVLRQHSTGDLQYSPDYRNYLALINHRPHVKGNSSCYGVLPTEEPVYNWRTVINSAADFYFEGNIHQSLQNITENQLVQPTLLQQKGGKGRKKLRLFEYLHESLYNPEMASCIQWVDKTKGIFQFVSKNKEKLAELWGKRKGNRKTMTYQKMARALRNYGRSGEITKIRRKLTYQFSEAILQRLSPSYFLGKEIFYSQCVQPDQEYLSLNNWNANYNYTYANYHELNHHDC
As to conditions: protein: recombinant; tags: N-terminal GST; dsDNA, one strand shown. The essentials:
as §1

Experiment [5] addresses ELF4 (Homo sapiens, UniProt Q99607 1-663). The following applies: protein: recombinant; tags: N-terminal GST; dsDNA, one strand shown. The essentials: as §1
Experiment [6] deals with T3, ELK4 (Homo sapiens, UniProt P28324-2 1-405).
T3 sequence: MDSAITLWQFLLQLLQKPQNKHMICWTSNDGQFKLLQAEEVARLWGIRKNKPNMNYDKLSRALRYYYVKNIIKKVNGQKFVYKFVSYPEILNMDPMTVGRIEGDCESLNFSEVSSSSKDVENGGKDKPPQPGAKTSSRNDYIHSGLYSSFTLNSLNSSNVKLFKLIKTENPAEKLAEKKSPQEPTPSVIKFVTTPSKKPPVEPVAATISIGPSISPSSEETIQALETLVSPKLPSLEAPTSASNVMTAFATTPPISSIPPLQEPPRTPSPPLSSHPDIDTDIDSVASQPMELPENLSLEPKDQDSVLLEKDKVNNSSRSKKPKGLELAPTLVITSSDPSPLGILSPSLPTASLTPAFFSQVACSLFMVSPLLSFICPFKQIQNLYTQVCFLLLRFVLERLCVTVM
The following applies: protein: recombinant; tags: N-terminal GST; dsDNA, one strand shown. The essentials: as §1

For experiment [7], the target named is T4, ETV2 (Homo sapiens, UniProt O00321 1-342).
T4 sequence: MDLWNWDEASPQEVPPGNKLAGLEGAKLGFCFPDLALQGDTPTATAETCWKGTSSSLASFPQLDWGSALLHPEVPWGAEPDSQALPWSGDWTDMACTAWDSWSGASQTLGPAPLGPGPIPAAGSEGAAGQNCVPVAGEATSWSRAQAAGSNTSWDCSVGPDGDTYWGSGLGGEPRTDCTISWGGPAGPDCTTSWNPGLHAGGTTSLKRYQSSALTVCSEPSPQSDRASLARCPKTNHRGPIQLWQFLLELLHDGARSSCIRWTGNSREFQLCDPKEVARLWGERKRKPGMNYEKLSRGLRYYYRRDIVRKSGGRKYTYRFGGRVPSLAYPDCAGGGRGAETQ
The following applies: protein: recombinant; tags: N-terminal GST; dsDNA, one strand shown. Summed up: as §1

In experiment [8] the target is T5, ELF3 (Homo sapiens, UniProt P78545 1-371).
T5 sequence: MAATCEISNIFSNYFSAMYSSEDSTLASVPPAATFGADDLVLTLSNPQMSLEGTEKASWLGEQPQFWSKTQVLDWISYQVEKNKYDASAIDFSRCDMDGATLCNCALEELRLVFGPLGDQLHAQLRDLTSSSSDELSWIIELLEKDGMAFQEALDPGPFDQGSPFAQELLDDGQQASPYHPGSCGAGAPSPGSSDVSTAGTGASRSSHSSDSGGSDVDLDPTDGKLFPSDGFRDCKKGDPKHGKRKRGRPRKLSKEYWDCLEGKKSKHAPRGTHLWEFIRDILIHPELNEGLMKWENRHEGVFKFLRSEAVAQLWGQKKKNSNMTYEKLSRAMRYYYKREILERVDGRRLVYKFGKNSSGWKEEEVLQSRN
The following applies: protein: recombinant; tags: N-terminal GST; dsDNA, one strand shown. Summed up:
as §1

Experiment [9] concerns the target CRX (Homo sapiens, UniProt O43186 1-299). As to conditions: protein: recombinant; tags: N-terminal GST; dsDNA, one strand shown. Summed up:
as §1

Experiment [10] has as its target ETV1 (Homo sapiens, UniProt P50549 1-477). As to conditions: protein: recombinant; tags: N-terminal GST; dsDNA, one strand shown. The essentials: as §1
In experiment [11] the target is T6, ERF (Homo sapiens, UniProt P50548 1-548).
T6 sequence: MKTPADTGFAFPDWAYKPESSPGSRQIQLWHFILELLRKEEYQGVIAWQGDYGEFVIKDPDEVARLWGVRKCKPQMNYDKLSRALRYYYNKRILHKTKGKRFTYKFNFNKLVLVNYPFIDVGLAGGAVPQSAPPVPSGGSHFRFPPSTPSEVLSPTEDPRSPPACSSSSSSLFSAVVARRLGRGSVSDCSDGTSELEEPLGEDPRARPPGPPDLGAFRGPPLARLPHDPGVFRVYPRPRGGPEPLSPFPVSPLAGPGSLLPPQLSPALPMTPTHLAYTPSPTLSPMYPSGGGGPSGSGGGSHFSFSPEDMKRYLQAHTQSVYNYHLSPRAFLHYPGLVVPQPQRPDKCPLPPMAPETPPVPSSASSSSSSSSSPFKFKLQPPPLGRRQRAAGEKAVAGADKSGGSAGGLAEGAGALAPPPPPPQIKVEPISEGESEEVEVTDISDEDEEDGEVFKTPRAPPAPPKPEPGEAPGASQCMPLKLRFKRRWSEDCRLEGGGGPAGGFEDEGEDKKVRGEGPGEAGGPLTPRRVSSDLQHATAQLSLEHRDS
The following applies: protein: recombinant; tags: N-terminal GST; dsDNA, one strand shown. Summed up:
as §1

The target of experiment [12] is T7, ETV3L (Homo sapiens, UniProt Q6ZN32 1-361).
T7 sequence: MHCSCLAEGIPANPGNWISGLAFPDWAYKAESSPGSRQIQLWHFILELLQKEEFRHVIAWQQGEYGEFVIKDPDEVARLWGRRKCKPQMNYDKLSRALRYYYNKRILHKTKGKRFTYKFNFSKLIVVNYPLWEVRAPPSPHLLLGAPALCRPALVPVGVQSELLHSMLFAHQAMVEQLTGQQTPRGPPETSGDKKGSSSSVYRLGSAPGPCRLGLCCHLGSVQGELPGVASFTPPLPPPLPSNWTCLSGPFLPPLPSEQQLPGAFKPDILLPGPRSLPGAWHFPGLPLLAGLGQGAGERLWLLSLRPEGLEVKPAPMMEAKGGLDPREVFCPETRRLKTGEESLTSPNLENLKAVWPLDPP
The following applies: protein: recombinant; tags: N-terminal GST; dsDNA, one strand shown. The essentials:
as §1

The target of experiment [13] is T8, ETS2 (Homo sapiens, UniProt P15036 1-469).
T8 sequence: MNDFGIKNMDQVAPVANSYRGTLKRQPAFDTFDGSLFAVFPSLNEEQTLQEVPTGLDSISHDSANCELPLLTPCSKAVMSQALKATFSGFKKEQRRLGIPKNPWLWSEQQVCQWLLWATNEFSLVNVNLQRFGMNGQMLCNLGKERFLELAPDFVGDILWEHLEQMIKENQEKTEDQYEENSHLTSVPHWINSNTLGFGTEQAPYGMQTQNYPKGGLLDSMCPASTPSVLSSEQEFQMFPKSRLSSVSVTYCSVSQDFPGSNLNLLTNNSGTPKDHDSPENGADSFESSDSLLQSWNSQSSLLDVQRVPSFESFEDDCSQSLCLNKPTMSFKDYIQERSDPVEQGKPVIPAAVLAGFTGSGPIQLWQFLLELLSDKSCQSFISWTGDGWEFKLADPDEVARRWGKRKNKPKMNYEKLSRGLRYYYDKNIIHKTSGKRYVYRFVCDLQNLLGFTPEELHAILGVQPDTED
The following applies: protein: recombinant; tags: N-terminal GST; dsDNA, one strand shown. The essentials:
as §1

Experiment [14] has as its target T9, SPDEF (Homo sapiens, UniProt O95238 1-335).
T9 sequence: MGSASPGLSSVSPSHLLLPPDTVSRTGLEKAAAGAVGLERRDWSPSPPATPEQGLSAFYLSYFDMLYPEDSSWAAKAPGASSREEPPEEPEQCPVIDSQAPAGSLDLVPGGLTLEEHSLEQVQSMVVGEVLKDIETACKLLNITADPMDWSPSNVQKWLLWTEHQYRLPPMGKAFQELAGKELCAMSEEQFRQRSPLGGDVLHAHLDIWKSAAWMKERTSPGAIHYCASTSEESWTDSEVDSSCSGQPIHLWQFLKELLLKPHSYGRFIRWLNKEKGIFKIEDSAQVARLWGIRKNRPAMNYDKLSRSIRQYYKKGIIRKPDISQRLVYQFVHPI
As to conditions: protein: recombinant; tags: N-terminal GST; dsDNA, one strand shown. The essentials:
as §1

The target in experiment [15] is T10, ETV7 (Homo sapiens, UniProt Q9Y603 1-341).
T10 sequence: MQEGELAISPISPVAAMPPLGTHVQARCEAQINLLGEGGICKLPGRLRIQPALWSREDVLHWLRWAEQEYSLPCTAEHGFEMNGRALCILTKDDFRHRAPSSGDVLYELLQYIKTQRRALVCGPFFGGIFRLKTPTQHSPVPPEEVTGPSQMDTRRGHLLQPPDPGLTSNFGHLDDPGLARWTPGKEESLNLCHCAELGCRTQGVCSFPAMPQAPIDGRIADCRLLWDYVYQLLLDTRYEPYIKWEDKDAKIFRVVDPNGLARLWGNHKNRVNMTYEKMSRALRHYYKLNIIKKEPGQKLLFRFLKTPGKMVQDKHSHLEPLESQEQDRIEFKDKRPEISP
The following applies: protein: recombinant; tags: N-terminal GST; dsDNA, one strand shown. The essentials: as §1

The target in experiment [16] is T11, ELF5 (Homo sapiens, UniProt Q9UKW6-2 1-255).
T11 sequence: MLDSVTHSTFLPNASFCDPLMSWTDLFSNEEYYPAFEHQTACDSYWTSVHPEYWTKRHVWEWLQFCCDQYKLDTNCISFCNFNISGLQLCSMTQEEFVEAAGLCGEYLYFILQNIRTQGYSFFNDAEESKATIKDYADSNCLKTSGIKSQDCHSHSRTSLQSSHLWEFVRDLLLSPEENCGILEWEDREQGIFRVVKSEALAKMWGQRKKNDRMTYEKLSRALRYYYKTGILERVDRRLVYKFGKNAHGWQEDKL
As to conditions: protein: recombinant; tags: N-terminal GST; dsDNA, one strand shown. Summed up:
as §1

Experiment [17] addresses T12, ETV3 (Homo sapiens, UniProt P41162-2 1-143).
T12 sequence: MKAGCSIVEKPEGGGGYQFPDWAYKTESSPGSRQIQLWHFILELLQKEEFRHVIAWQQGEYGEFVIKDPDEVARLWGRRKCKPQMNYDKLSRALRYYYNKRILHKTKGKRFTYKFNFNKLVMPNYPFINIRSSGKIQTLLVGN
The following applies: protein: recombinant; tags: N-terminal GST; dsDNA, one strand shown. Summed up: as §1

The target of experiment [18] is ETV6 (Homo sapiens, UniProt P41212 1-452). As to conditions: protein: recombinant; tags: N-terminal GST; dsDNA, one strand shown. Summed up:
as §1

Chain of ELF4 (Q99607 whole entry): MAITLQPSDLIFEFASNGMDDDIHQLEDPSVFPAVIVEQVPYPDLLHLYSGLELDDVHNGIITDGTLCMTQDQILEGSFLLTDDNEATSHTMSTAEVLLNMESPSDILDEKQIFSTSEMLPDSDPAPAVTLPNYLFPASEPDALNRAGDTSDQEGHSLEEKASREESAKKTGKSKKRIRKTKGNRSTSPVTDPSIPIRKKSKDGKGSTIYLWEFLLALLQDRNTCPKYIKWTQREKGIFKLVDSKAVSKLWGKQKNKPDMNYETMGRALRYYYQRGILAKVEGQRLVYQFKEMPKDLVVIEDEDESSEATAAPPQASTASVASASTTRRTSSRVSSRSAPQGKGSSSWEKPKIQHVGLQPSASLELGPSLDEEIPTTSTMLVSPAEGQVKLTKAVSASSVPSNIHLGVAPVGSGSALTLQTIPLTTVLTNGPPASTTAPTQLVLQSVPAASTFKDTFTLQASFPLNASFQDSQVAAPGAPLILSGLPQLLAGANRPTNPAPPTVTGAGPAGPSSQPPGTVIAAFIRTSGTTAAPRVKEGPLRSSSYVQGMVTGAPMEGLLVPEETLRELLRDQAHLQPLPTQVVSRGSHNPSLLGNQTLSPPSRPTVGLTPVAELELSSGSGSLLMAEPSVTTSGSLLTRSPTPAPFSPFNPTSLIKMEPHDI
Chain of ETV6 (P41212 whole entry): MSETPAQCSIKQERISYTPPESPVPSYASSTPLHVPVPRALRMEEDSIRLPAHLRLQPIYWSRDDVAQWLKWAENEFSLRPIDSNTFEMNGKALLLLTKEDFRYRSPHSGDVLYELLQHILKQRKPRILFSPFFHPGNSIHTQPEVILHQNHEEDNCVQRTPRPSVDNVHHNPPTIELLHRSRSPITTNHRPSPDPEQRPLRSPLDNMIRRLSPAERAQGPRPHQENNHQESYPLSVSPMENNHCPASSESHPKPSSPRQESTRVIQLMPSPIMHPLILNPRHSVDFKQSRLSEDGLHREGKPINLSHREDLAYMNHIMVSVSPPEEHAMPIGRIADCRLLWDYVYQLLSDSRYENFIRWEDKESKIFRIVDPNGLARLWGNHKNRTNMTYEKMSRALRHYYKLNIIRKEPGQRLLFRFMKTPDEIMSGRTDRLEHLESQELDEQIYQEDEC
Chain of ETV1 (P50549 whole entry): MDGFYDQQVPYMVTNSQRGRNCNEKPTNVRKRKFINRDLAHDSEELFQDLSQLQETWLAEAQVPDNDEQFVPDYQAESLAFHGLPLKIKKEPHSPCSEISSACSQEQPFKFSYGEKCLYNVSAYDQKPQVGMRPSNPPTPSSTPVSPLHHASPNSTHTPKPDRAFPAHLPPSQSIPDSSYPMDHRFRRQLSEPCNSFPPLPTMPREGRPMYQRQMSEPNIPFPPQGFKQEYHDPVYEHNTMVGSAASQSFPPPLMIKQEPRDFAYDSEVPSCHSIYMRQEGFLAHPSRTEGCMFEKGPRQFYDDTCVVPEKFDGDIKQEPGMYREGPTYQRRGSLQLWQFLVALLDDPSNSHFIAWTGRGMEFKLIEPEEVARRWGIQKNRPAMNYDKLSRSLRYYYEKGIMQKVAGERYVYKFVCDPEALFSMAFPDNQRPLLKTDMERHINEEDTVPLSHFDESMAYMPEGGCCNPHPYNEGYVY
Chain of CRX (O43186 whole entry): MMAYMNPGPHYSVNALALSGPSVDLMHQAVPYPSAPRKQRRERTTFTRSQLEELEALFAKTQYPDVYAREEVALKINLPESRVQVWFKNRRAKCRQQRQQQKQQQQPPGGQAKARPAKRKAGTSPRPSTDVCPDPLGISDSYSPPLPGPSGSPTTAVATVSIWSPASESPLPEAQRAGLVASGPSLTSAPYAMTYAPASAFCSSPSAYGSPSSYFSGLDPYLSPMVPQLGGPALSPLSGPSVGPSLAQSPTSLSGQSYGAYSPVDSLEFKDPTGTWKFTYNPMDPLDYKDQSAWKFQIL
Chain of HSF1 (Q00613 whole entry): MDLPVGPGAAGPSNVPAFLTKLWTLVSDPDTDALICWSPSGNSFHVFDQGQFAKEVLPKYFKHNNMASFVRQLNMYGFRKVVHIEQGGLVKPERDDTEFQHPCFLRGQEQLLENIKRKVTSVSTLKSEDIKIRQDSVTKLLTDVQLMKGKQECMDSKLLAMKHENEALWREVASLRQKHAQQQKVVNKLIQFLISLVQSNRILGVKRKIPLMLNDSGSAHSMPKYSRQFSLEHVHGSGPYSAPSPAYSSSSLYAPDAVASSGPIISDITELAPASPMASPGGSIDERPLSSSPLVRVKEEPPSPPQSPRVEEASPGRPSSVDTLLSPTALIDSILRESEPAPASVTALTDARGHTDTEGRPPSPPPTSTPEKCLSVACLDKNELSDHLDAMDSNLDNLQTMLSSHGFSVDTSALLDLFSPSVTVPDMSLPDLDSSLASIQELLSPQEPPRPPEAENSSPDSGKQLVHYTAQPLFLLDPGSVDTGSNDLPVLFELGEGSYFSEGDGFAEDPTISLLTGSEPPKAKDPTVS
Chain of ETV5 (P41161 whole entry): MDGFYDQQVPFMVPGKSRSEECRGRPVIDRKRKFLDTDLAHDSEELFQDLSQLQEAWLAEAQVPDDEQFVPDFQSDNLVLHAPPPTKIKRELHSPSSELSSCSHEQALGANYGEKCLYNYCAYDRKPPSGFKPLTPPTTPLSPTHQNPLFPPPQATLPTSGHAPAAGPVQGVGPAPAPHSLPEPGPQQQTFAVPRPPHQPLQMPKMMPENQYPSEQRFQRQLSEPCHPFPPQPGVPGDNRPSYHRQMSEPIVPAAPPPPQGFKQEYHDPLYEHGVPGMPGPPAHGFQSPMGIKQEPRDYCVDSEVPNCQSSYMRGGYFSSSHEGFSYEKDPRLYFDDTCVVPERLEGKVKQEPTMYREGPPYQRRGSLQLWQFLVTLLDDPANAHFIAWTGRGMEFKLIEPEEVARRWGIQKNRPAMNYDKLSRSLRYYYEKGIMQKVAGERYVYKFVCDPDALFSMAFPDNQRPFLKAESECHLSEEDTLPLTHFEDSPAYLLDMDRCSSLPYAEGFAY

As to TGGTCT, the binding signal in [1] is 1.45 fold enrichment (6-mer frequency, TF over GST control); in experiment [2], 1.52 fold enrichment (6-mer frequency, TF over GST control); in experiment [3] it was 1.12 fold enrichment (6-mer frequency, TF over GST control); in experiment [4], 1.34 fold enrichment (6-mer frequency, TF over GST control); in [5], 1.57 fold enrichment (6-mer frequency, TF over GST control); in experiment [6], 1.48 fold enrichment (6-mer frequency, TF over GST control). In addition, the binding signal in experiment [7] was 1.33 fold enrichment (6-mer frequency, TF over GST control); in experiment [8], 1.28 fold enrichment (6-mer frequency, TF over GST control); in experiment [9], 1.17 fold enrichment (6-mer frequency, TF over GST control); in [10] it was 1.5 fold enrichment (6-mer frequency, TF over GST control); in [11], 1.52 fold enrichment (6-mer frequency, TF over GST control); in [12], 1.55 fold enrichment (6-mer frequency, TF over GST control). In addition, the binding signal in experiment [13] is 1.39 fold enrichment (6-mer frequency, TF over GST control); in [14] it was 1.35 fold enrichment (6-mer frequency, TF over GST control); in [15], 1.28 fold enrichment (6-mer frequency, TF over GST control); in experiment [16] it was 1.55 fold enrichment (6-mer frequency, TF over GST control); in experiment [17], 1.44 fold enrichment (6-mer frequency, TF over GST control); in experiment [18], 1.42 fold enrichment (6-mer frequency, TF over GST control).
